Test results taken from PubChem BioAssay (NCATS).
Records with an inconclusive call do not appear. Entries that show only a call come without a potency. Active and inactive are the calls of the source. Calls follow the shape of the dose curve; as a rule, active = well fitted inhibition curve with a large enough effect; inconclusive = small, poorly fitted or top-dose-only effect; inactive = flat fitted curve, though single readings scatter.

test system: Zika virus NS2B-NS3 protease; assay: Primary screen GU AMC qHTS for Zika virus inhibitors (AID 1347154); conditions: Zika NS2B-NS3 unlinked protease, AMC fluorogenic substrate; series mostly up to 54.1 µM; also: nearly all actives have a fitted effect of over 70% in size
Procedure, shortened: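 Unlinked Zika NS2B hydrophilic domain–NS3 protease complex at 25 nM in 10 mM Tris-HCl pH 8.0, 0.01% Tween 20, with an AMC peptide substrate. Fluorescence change (340/450 nm) over 15 min at room temperature, normalized to controls, fitted to 4-parameter Hill.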
Potency is read from the fitted curve at half-maximal effect.

Question: For OC[C@@H](O)[C@H](O)[C@H](O)[C@@H](O)CO, which Potency is on record?
Answer: The Potency was “inactive”.

Question: N#C[C@H]1C[C@H]2C[C@@H]2N1C(=O)[C@@H](N)C12CC3CC(CC(O)(C3)C1)C2 was tested. Which Potency did it give?
Answer: The Potency was “inactive”.

Question: For NC(=O)c1cnc(-c2ccc(C3(N)CCC3)cc2)c(-c2ccccc2)c1, which Potency is on record?
Answer: The Potency was “inactive”.

Question: For C[C@]12CCC3c4ccc(O)cc4CCC3C1CCC2=O (some centres undefined), which Potency is on record?
Answer: The Potency was “inactive”.

Question: Which Potency does the source give for CCOC1OC(=O)C[C@H]1NC(=O)[C@@H]1CCCN1C(=O)[C@@H](NC(=O)c1ccc(N)c(Cl)c1)C(C)(C)C (some centres undefined) here?
Answer: Its Potency is “inactive”.

Question: How did the Potency turn out when Nc1ncnc2c1ncn2[C@@H]1O[C@H](CO)C[C@@H]1O was run?
Answer: The Potency was “inactive”.

Question: With CN(C[C@@H]1COCCO1)S(=O)(=O)Nc1ccc2ccc3ncc(-c4cnn(C)c4)cc3c(=O)c2c1 as the compound, how does the Potency read?
Answer: The Potency was “inactive”.

Question: With CC=CC(=O)N(CC)c1ccccc1C as the compound, how does the Potency read?
Answer: Its Potency is “inactive”.

Question: For c1ccc2c(Cc3c[nH]c4ccccc34)c[nH]c2c1, which Potency is on record?
Answer: Its Potency is “inactive”.

Question: CC(=Cc1ccccc1)C=C1SC(=S)N(CC(=O)O)C1=O was tested. Which Potency did it give?
Answer: Its Potency is “inactive”.

Question: For O=C(Nc1ccccc1-c1cn2c(CN3CCNCC3)csc2n1)c1cnc2ccccc2n1, which Potency is on record?
Answer: The Potency was “inactive”.

Question: Which Potency does the source give for Cn1cc(C=C2C(=O)Nc3cccnc32)c2ccccc21 here?
Answer: Its Potency is “inactive”.

Question: For CC(C)(C)Cn1c(N)nc2ccc(-c3[nH]c(C(C)(C)C)nc3-c3ccc(F)cc3)nc21, which Potency is on record?
Answer: The Potency was 10.8 µM (active).

Question: For O=c1c(-c2ccc(O)cc2)coc2cc(O[C@@H]3O[C@H](CO)[C@H](O)[C@H](O)[C@H]3O)ccc12, which Potency is on record?
Answer: The Potency was “inactive”.

Question: How did the Potency turn out when COc1ccc(-c2cc(=O)c3c(O)cc(O)cc3o2)cc1O was run?
Answer: The Potency was “inactive”.

Question: For CCOC(CN1C(=O)[C@](CC(=O)Nc2ccc(C)cc2)(NC(=O)Nc2ccc(C)cc2)c2ccccc21)OCC, which Potency is on record?
Answer: The Potency was “inactive”.

Question: Which Potency does the source give for CC(C)C[C@H](CC(=O)O)C(=O)N[C@@H](Cc1c[nH]c2ccccc12)C(=O)N[C@@H](C)c1ccccc1 here?
Answer: Its Potency is “inactive”.

Question: For COc1ccc(-n2c(C)c([N+](=O)[O-])c3ccc(O)cc32)cc1, which Potency is on record?
Answer: The Potency was “inactive”.

Question: Which Potency does the source give for CC(=O)OC1C(C)OC(Oc2c(-c3ccc(O)cc3)oc3cc(O)cc(O)c3c2=O)C(O)C1OC(C)=O (centres undefined) here?
Answer: The Potency was “inactive”.

Question: How did the Potency turn out when COc1ccc2c(Oc3ccc(NC(=O)c4c(C)n(CC(C)(C)O)n(-c5ccccc5)c4=O)nc3)ccnc2c1 was run?
Answer: The Potency was “inactive”.

Question: How did the Potency turn out when Cn1c(N2CCCCS2(=O)=O)nc(C(=O)NCc2ccc(F)cc2)c(O)c1=O was run?
Answer: Its Potency is “inactive”.

Question: For COc1cc(O)c2c(c1)C(=O)c1cc(C)cc(O)c1C2=O, which Potency is on record?
Answer: The Potency was “inactive”.

Question: Which Potency does the source give for O=C(O)c1cc(-c2ccccc2)nc2ccccc12 here?
Answer: The Potency was “inactive”.

Question: For O=C(Nc1c(Cl)cncc1Cl)c1ccc(OC(F)F)c(OCC2CC2)c1, which Potency is on record?
Answer: The Potency was “inactive”.

Question: For CCC(=O)O[C@]1(C(=O)CO)CC[C@H]2[C@@H]3CCC4=CC(=O)CC[C@]4(C)[C@@H]3CC[C@@]21C, which Potency is on record?
Answer: The Potency was “inactive”.

Question: Which Potency does the source give for O=C(O)c1cc(O)c2c(c1)C(=O)c1cccc(O)c1C2=O here?
Answer: The Potency was 24.8 µM (active).

Question: How did the Potency turn out when COCCOc1nc(-c2ccc(Cl)c(Cl)c2)n(-c2ccc(NC(=O)CCl)cc2)n1 was run?
Answer: Its Potency is “inactive”.

Question: Which Potency does the source give for Cc1ccc(Nc2cc(-c3cccc(N4C(=O)c5ccccc5C4=O)c3)ncn2)cc1NS(C)(=O)=O here?
Answer: Its Potency is “inactive”.

Question: For COC[C@@H](c1ccc(C(F)(F)F)cc1)N1CCN(C2(C)CCN(C(=O)c3c(C)ncnc3C)CC2)C[C@H]1C, which Potency is on record?
Answer: The Potency was “inactive”.

Question: Which Potency does the source give for Cc1cnc(C(=O)O)c[n+]1[O-] here?
Answer: Its Potency is “inactive”.

Question: COc1cc(Nc2ncc(F)c(Nc3ccc4c(n3)NC(=O)C(C)(C)O4)n2)cc(OC)c1OC was tested. Which Potency did it give?
Answer: Its Potency is “inactive”.

Question: How did the Potency turn out when O=C(Nc1cc(Cl)cc2c1[nH]c1cnccc12)c1cccnc1 was run?
Answer: Its Potency is “inactive”.

Question: With O=c1cc(CN2CCOCC2)occ1OCCCCCSc1ccnc2cc(C(F)(F)F)ccc12 as the compound, how does the Potency read?
Answer: Its Potency is “inactive”.

Question: How did the Potency turn out when CN(C)Cc1cccc(N=C(c2ccccc2)c2c(O)[nH]c3cc(C(=O)N(C)C)ccc23)c1 was run?
Answer: The Potency was “inactive”.

Question: How did the Potency turn out when NS(=O)(=O)c1ccc(NC2=CC(=O)c3ccccc3C2=O)cc1 was run?
Answer: The Potency was “inactive”.

Question: How did the Potency turn out when CC[C@H]1OC(=O)[C@H](C)[C@@H](O[C@H]2C[C@@](C)(OC)[C@@H](O)[C@H](C)O2)[C@H](C)[C@@H](O[C@@H]2O[C@H](C)C[C@H](N(C)C)[C@@H]2O)[C@](C)(O)C[C@@H](C)CN(C)[C@H](C)[C@@H](O)[C@]1(C)O was run?
Answer: Its Potency is “inactive”.

Question: For O=C(NCc1ccccc1)c1csc(Nc2ccncn2)n1, which Potency is on record?
Answer: Its Potency is “inactive”.

Question: COc1ccc(-c2oc3c(CC=C(C)C)c(OC4O[C@H](CO)[C@@H](O)[C@H](O)[C@@H]4O)cc(O)c3c(=O)c2OC2O[C@@H](C)[C@H](O)[C@@H](O)[C@@H]2O)cc1 (some centres undefined) was tested. Which Potency did it give?
Answer: The Potency was “inactive”.

Question: How did the Potency turn out when CC(C)(C)C(=O)Oc1ccc2c(c1)nc(NC(=O)c1cccc([N+](=O)[O-])c1)n2CCCO was run?
Answer: Its Potency is “inactive”.
